± gives the standard deviation of the averaged measurements. The full ranking holds about 25,000 sequences; the median of “ln(normalized median fluorescence intensity)” is about 8.6, and the highest 2% start at about 10. Many of the other results were omitted from the sample, so the highest values are more common in it than they were.
tested on: PfAP2-EXP AP2 domain (GST-tagged); experiment: gcPBM binding intensity (ln(normalized median fluorescence intensity)); higher = stronger DNA binding
In short: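 After 1 h on an Agilent 4 × 180k array of primer-extended double-stranded 36-bp intergenic genomic probes and negative controls, bound GST-tagged P. falciparum DNA-binding domains were detected with Alexa488 anti-GST antibody and scanned at 488 nm. The domains had been expressed in E. coli, and binding took place in 1× PBS with 1% milk, 0.2 mg/ml BSA, 0.5% salmon testes DNA and 0.03% Triton X-100. Binding intensity is the highest Masliner-normalised natural-log median intensity across replicate spots of either probe orientation.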

Sequence	gcPBM binding intensity (ln)
AAACCTTTAGAAAATCGTACAAAACATAACCACCTA [XGTACX_site1098]	8.81 ± 0.61
TTAGCAACTATTACTACACACATTTGTATTTAATTT [CACACA_site4961]	8.49 ± 0.35
TAAAATATTGTTATTACATGCAACCTTATGAAAAAT [TGCATGCA_site706]	8.94 ± 0.17
ATAAAAATATTATAAGCACACATATATATATATATA [CACACA_site8781]	10.2 ± 0.34
TATATTTATACAATATGTACATATTATATATATATA [XGTACX_site3098]	9.57 ± 0.26
TACGATGTTTTAAAATGTACATAAAAGTCACATAAG [XGTACX_site3297]	8.52 ± 0.34
ATTTTTTTATAAGAAAATTTCTAACGTTAAAAAAAA [CACACA_negctrl_site1367]	8.38 ± 0.59
AGGCACTTATAATAATGTACATAAATAAAAAGAAAA [XGTACX_site6037]	8.81 ± 0.35
ATTAATTTTAATAAAGGTACACGTAGTTTTTTATTA [XGTACX_site7868]	8.16 ± 0.34
TTTTTTTTTTGATGCACACACCTGAACGAGTTAATA [CACACA_site4329]	8.83 ± 0.37
ATTTTAAATTAAATTACACACTACGAATAATATATT [CACACA_site4016]	8.43 ± 0.42
TTTTTGTTTTTGTTTTGTACTCATACATACTATCAT [XGTACX_site4210]	8.99 ± 0.44
AAAAAATTATAAAAGTGTACATATATATATATATAT [XGTACX_site154]	10 ± 0.38
CAAAATATTTAAAAAAGTACTTAAAATAAATTCAAA [XGTACX_site6866]	8.48 ± 0.38
ATATTTTTTTTTTTATGTACTTATTTATAATTATTT [XGTACX_site5279]	8.67 ± 0.37
AATGTTTTTGTGAGATGTATAAATTTTATTTTATTT [XGTACX_negctrl_site413]	8.38 ± 0.38
AAAATTAATTATTACAAAAATGAAAAGACATATTTT [GTGCAC_negctrl_site735]	8.23 ± 0.38
AATACGTTTATATATTGTACGTTATATATATATATA [XGTACX_site7452]	9.91 ± 0.33
TTTCTTATATTATATAAATATATAGATGTTAATGGT [CACACA_negctrl_site706]	8.38 ± 0.47
GGTATACTCAAGTATACACACATATATATATATATA [CACACA_site5746]	10.2 ± 0.45
TATATTTATAGACACACACACAAAAAAAAAAAAAAA [CACACA_site6818]	8.37 ± 0.31
TATAAAAGTGGACACACACACATATATATATATATA [CACACA_site4673]	10.2 ± 0.64
ATATTTTTTTTCTACACACATACAAATATATATTAT [CACACA_site2359]	8.97 ± 0.46
TGTCATTTAATTTTTTGTACGAAAAAAACATATAAA [XGTACX_site4952]	8.6 ± 0.24
